# PubChem BioAssay AID1851 (National Center for Advancing Translational Sciences (NCATS), 2009)
# Values joined by “and” are separate entries in the source; they are usually repeats but may differ in a detail not shown here. Identical values can stand only once. Among all 16,000 compounds or so, about 5,800 (36%) were called active. Inconclusive results (about 23%) are left out. The call rests on the fitted dose curve; in most records, active means well fitted curve in the direction sought with a large enough effect; inconclusive means small, poorly fitted or top-dose-only effect, or effect the other way; inactive means no such curve, though single readings can be large or run the other way. The list shows a part of the results. Some compounds were tested as several samples or in several runs, with calls that do not always agree.
# Biological target: Cytochrome P450 2C19 (Homo sapiens) (UniProt P33261)
# Sequence (P33261 whole entry, looked up): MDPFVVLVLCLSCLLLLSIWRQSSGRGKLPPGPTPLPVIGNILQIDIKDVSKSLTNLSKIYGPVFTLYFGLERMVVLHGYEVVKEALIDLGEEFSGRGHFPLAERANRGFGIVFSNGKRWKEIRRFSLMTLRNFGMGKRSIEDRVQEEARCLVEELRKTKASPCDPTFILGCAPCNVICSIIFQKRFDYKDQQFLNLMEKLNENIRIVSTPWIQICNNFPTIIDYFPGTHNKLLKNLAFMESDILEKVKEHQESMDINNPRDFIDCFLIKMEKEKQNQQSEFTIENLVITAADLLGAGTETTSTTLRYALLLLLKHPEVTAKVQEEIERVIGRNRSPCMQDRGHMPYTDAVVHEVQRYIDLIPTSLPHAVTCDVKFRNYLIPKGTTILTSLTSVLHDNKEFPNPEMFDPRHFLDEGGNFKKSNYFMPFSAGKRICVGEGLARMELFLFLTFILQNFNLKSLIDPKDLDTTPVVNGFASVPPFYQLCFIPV
# Test: Cytochrome panel assay with activity outcomes
# Conditions: recombinant CYP, pro-luciferin dealkylation, luminescence, p450-cyp2c19; series mostly up to 57.1 µM
# On the % scale 0 is the no-effect control and ±100 the full control effect.
SMILES,AC50,"activity, negative = inhibition"
CC1=N[C@@](C)(COC(=O)[C@]2(C)N[C@](C)(CO)CO2)COC1=O,–,40.4% [at 11.4 µM] (inactive)
CCNc1ncc2nc(-c3ccc(OC)cc3)c(=O)n(CCOC)c2n1,inactive,–
O=C(CN(Cc1ccco1)C(=O)c1cccc(Cl)c1)Nc1c(Cl)cc(Cl)cc1Cl,10 µM (active),–
COc1cc(S(C)=O)ccc1-c1nc2ncccc2[nH]1 (stereo unspecified),inactive,–
CN1CCN(C(c2ccccc2)c2ccccc2)CC1,inactive,–
O=C(c1ccco1)N1CCC[C@@]2(CCN(c3ccncc3)C2)C1,inactive,–
Fc1ccc(Nc2ccnc(-c3ccccc3C(F)(F)F)n2)cc1,10 µM (active),–
C[C@@H](CCc1ccc(O)cc1)NCCc1ccc(O)c(O)c1,inactive,–
O=C(O)c1ccc(C(=O)Nc2cccc3ccccc23)c(C(=O)O)c1,–,12.6% [at 11.4 µM] (inactive)
COc1ccc2c(c1)c(=O)oc1c(C)c(OCC(=O)N3CCc4ccccc4C3)ccc12,0.398 µM (active),–
CN(c1ccc(C(=O)NC2CC3CCC2C3)cc1)S(C)(=O)=O (stereo unspecified),inactive,–
COc1ccc(Br)c2c1C[C@H](C(=O)O)CC2,–,39.7% [at 11.4 µM] (inactive)
Cc1ccc(NC(=O)N/C=C/c2ccco2)cc1C,3.16 µM (active),–
O=[N+]([O-])c1ccc([C@@H](Nc2ccccc2)c2ccc3cccnc3c2O)cc1,3.98 µM (active),–
O=C1c2ccccc2C(=O)N1CCCCN(C(=O)c1ccc([N+](=O)[O-])cc1)c1ccc(Cl)cc1,4.47 µM (active),–
CC(C)n1cc(/C=C2/SC(=O)N(CC(=O)Nc3ccc4c(c3)OCO4)C2=O)c2ccccc21,5.01 µM (active),–
COc1ccccc1C(=O)NN1C(=O)C2C3C=CC(O3)C2C1=O (stereo unspecified),inactive,–
COC(=O)c1cc(OC)c(OC)cc1NC(=O)CSc1ccccc1,3.16 µM (active),–
O=C(Nc1ccc2c(c1)nc1n2CCN(C2CCCCC2)C1)NC1CCCCC1,14.1 µM (active),–
CC(C)NC(=O)N1CCCC2(CCN(S(=O)(=O)c3ccccc3)CC2)C1,inactive,–
COc1cc(/C=C(/NC(=O)c2ccccc2Cl)C(=O)O)cc(OC)c1OC,inactive,–
CNC(=O)c1sc(SC)cc1-c1ccc(Cl)cc1,0.0562 µM (active),–
O=c1[nH]c2ccccc2n1CCCN1CCN(C(c2ccccc2)c2ccccc2)CC1,inactive,–
Cc1ccc(C(=O)C(OC(=O)CCC(=O)Nc2cccc(C)c2)c2ccccc2)cc1 (stereo unspecified),11.2 µM (active),–

SMILES,AC50,"activity, negative = inhibition"
CCOC(=O)c1c(NC(=O)CCc2ccc(CC)o2)sc(C)c1C,5.62 µM (active),–
COc1ccc(-n2c(=O)c(-c3ccc(F)cc3)nc3cnc(N4CCOCC4)nc32)cc1,inactive,–
Cc1ccc(-c2csc(N3CCC(NS(=O)(=O)c4ccc5c(c4)OCCO5)CC3)n2)cc1,3.16 µM (active),–
CC1(C)[C@@H]2CC[C@]1(C)[C@@H](OC(=O)CSC#N)C2,–,-26.6% [at 11.4 µM] (inactive)
C[C@@H]1CN2[C@H](c3ccc(Br)cc3)[C@H](C)CC[C@H]2C(=O)O1,–,-28.6% [at 11.4 µM] (inactive)
O=S(=O)(c1cccc2c(Cl)cccc12)N1CCCNCC1,inactive,–
COc1ccccc1NC(=O)Cn1cncc1-c1ccc([N+](=O)[O-])cc1,inactive,–
CCOC(=O)C1=C(C)N=C2c3ccccc3C(=O)C2C1c1ccc(Cl)cc1 (stereo unspecified),0.631 µM (active),–
CCOC(=O)c1c(C)[nH]c(C)c1C(=O)COC(=O)c1ccc(S(=O)(=O)N(CC)CC)cc1,1.12 µM (active),–
OC(COCC1COc2ccccc2O1)CN1CCc2ccccc2C1 (stereo unspecified),5.01 µM (active),–
COC(=O)C/C=C\[C@@H](C)[C@@H]1C=C[C@H](OC(C)=O)[C@H](COC(C)=O)O1,–,16.3% [at 11.4 µM] (inactive)
Oc1cc2c(cc1O)CN(C(=S)NCCc1ccc(Cl)cc1)CCC2,0.316 µM (active),–
CC(NC(=O)CCSc1nc(-c2ccco2)cc(C(F)(F)F)n1)c1ccccc1 (stereo unspecified),1.41 µM (active),–
COc1ccc(NC(=S)Nc2ncccc2C)c(OC)c1,3.55 µM (active),–
CCOc1cc(C2NN=C(c3ccccc3)S2)ccc1OCc1ccccc1Cl (stereo unspecified),5.01 µM (active),–
CCC1=NN(C(=O)CCc2ccccc2)C(O)(C(F)(F)F)C1 (stereo unspecified),0.224 µM (active),–
O=C(Cc1ccccc1[N+](=O)[O-])NCCSCc1c(F)cccc1Cl,2.51 µM (active),–
Nc1c(S(=O)(=O)c2ccccc2)c2nc3ccccc3nc2n1Cc1ccco1,7.08 µM (active),–
CCOC(=O)c1c2c(n3ccccc13)C(=O)c1ccccc1C2=O,–,0.385% [at 11.4 µM] (inactive)
CCOC(=O)c1ccc(NC(=O)C2(c3ccc(OC)cc3)CCOCC2)cc1,2.24 µM (active),–
COc1ccc2oc(=O)c(C(=O)Oc3ccc(NC(C)=O)cc3)cc2c1,15.8 µM (active),–
CN(C)c1ncc2nc(-c3ccc(F)cc3)c(=O)n(C[C@H]3CCCO3)c2n1,inactive,–
O=C(Cc1ccccc1I)Nc1ccccc1,6.31 µM (active),–
CCN(CC)Cc1c(O)ccc2c(=O)c(Oc3ccccc3OC)coc12,inactive,–

SMILES,AC50,"activity, negative = inhibition"
CNc1ncnc2c1ncn2[C@H]1C[C@@H](OP(=O)(O)O)[C@H](COP(=O)(O)O)O1,inactive,–
Cc1cccc(Oc2ncc(-c3ccc(Cl)cc3)cn2)c1C,14.1 µM (active),–
Cc1ccccc1C(=O)Nc1cccc(NC(=S)NC(=O)c2cccs2)c1,3.55 µM (active),–
COc1cc(CC(=O)O)ccc1O,inactive,–
CCCCCC1=C2CNC(Cc3ccccc3)(C(=O)OC)C=C2C(C)C1=O (stereo unspecified),6.31 µM (active),–
O=C(CSc1nnc(COc2ccccc2)n1-c1ccccc1)c1ccccc1,3.98 µM (active),–
CCOC(=O)CC(=O)CSc1nnc2c(n1)[nH]c1ccccc12,14.1 µM (active),–
CS(=O)(=O)N1CCC2(CC1)CN(Cc1cc(C(F)(F)F)cc(C(F)(F)F)c1)C2,inactive,–
N#Cc1cccc(-c2nc3cnc(N4CCOCC4)nc3n(C3CC3)c2=O)c1,inactive,–
CCOC(=O)c1[nH]c2cc(OC)c(OC)cc2c1NC(=O)c1nonc1C,inactive,–
O=C1CC(SC(=Nc2ccccc2)Nc2ccccc2)C(=O)N1c1cccc(Cl)c1 (stereo unspecified),2.24 µM (active),–
O=[N+]([O-])c1ccc(NN=C2c3ccccc3Cc3ccccc32)c([N+](=O)[O-])c1,–,-15.8% [at 11.4 µM] (inactive)
Cc1ccc(S(=O)(=O)N=Nc2c(O)[nH]c3cc(O)c(C(=O)O)cc23)cc1,–,38.4% [at 11.4 µM] (inactive)
Cc1noc2ncnc(Oc3ccc4ccccc4c3)c12,7.08 µM (active),–
Cc1nc2cnc(N3CCNCC3)nc2n(Cc2cccs2)c1=O,inactive,–
NC1=C2NC=N[C@@H]2N(C/C=C\c2ccccc2)C=N1,–,7.43% [at 11.4 µM] (inactive)
COC(=O)C1=C(C)NC(C)=C(C(=O)OCCSc2ccccc2)[C@@H]1C,0.2 µM (active),–
O=C(CCC(=O)c1cccs1)OCC(=O)N1CCN(C(=O)c2ccco2)CC1,inactive,–
O=c1c2ccccc2sc2c(CO)ccc(NCCN3CCCCC3)c12,–,-24.6% [at 11.4 µM] (inactive)
CCC/C=C(\CCC)C(NC(=O)c1cccs1)c1ccc(C(=O)OC)cc1 (stereo unspecified),0.794 µM (active),–
Nc1nc(Nc2ccccc2)nc2c1ncn2[C@@H]1O[C@@H](CO)[C@H](O)[C@@H]1O,inactive,–
Cc1ccc(S(=O)(=O)Nc2ccccc2C=O)cc1,5.01 µM (active),–
COc1ccccc1CNc1ncnc2ccc(-c3ccccc3CN(C)C)cc12,inactive,–
N=C(N)[C@H](N=Nc1ccccc1)C(N)=O,–,-26.2% [at 11.4 µM] (inactive)

SMILES,AC50,"activity, negative = inhibition"
COc1cc(CNCc2ccccn2)ccc1OCc1ccc(Cl)cc1Cl,3.98 µM (active),–
CCOc1c2ccc(C(=O)NCc3cc(C(F)(F)F)cc(C(F)(F)F)c3)cc2nn1C,28.2 µM (active),–
O=C(CCn1nc(-c2ccc(Cl)cc2)ccc1=O)NCc1ccccn1,inactive,–
O=c1nc(-c2ccccc2)cc(C(F)(F)F)[nH]1,inactive,–
CCn1c(SCC(=O)c2ccc3ccccc3c2)nnc1-c1cccs1,0.708 µM (active),–
CN(C)c1nc(-c2cccnc2)nc2ccccc12,inactive,–
CSc1nncc(-c2ccc(F)c(F)c2)n1,11.2 µM (active),–
Cc1ccc(C(=O)Nc2ccccc2Oc2ccccc2)cc1[N+](=O)[O-],3.16 µM (active),–
Cc1cc(/C=N\NC(=O)c2cccs2)c(C)n1-c1ccc2ncccc2c1,inactive,–
CC1=NCC[N@@+]1(CCc1ccccc1)Cc1ccccc1,–,32.9% [at 11.4 µM] (inactive)
C=CCc1cccc(C2Nc3ccccc3C(=O)N2O)c1O (stereo unspecified),1.58 µM (active),–
N#Cc1cc(-c2ccc(Cl)cc2)cnc1Sc1ccccc1,4.47 µM (active),–
CCCS(=O)(=O)N1CCCC(C(=O)NCCN2CCC(Cc3ccccc3)CC2)C1 (stereo unspecified),inactive,–
Cc1cc(C)nc(SCc2nnc(SCC(N)=O)n2Cc2ccco2)n1,inactive,–
CN(C)C(=O)N1CCCC(C(=O)NCCc2ccccc2)C1 (stereo unspecified),inactive,–
CCc1cc2c(Sc3nc4ccccc4s3)ncnc2s1,2.51 µM (active),–
COc1cc([C@@H](O)CO)ccc1OS(=O)(=O)O,inactive,–
COc1ccc(NC(=O)CN2CCN(CC(=O)Nc3ccccc3Cl)CC2)cc1,1.41 µM (active),–
COc1ccc(C[C@@](C)(N)C(=O)O)cc1OC,inactive,–
Cc1scc2c1N(C(=O)CN1CCN(C)CC1)c1ccccc1NC2=O,inactive and 3.98 µM (active),–
O=C(CN1CCN(S(=O)(=O)c2ccc(Cl)cc2)CC1)Nc1ccc2c(c1)OCO2,2.82 µM (active),–
COc1ccccc1CN1CCCC2(CCN(C(=O)c3cccn3C)CC2)C1,inactive,–
Cc1ccccc1OC1C(=O)N(Cc2ccc3c(c2)OCO3)C1c1sccc1C (stereo unspecified),1.12 µM (active),–
O=C(O)CNCCc1ccccc1,–,4.74% [at 11.4 µM] (inactive)
